This is an account of results in PubChem BioAssay (NCATS).

SMILES strings stand for the structures. A number with no mark means an inactive call. Inconclusive results are not listed. Active and inactive are the calls of the source. Unless noted, calls come from the whole dose curve; as a rule, active = well fitted curve in either direction with a large enough effect (not every such curve was filed as active); inconclusive = small, poorly fitted or top-dose-only effect, or another doubt; inactive = flat fitted curve, though single readings scatter.

Assay [1] addresses Lysosomal acid glucosylceramidase (Homo sapiens) (UniProt P04062). Nature of the assay: Glucocerebrosidase-p2 (AID 348; in the data active = potency below about 10 µM; note: potency is the fitted concentration of half-maximal effect). Particulars: purified GBA, blue fluorogenic substrate, 40 min. Put shortly:
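Compounds titrated from 0.6 nM upwards against 0.2 nM enzyme in pH 5.9 citric acid/KH2PO4, taurocholate, tween-20; blue fluorogenic substrate 80 uM, 40 min room temperature, stopped and read Ex 365/Em 440 for AC50.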

A short description of assay [2]: AP1 Signaling Pathway (AID 357).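 Note: ME-180 reporter cells stimulated with EGF at its EC50 level; % is set by controls: 0 for no effect and ±100 for the full control effect.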 The conditions noted are these: ME-180 AP-1-bla reporter, EGF-induced, beta-lactamase ratio, 5 h; at 7.69 µM (top of the series) unless noted. In short, it runs like this:
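In this screen, ME-180 cells in Opti-MEM with 0.5% dialyzed FBS received EC50 EGF and compound titrations for 5 h. AP-1 reporter beta-lactamase was detected via CCF4 ratio, giving AC50 for positive and negative modulators.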

Assay [3] has as its target Cytochrome P450 1A2 (Homo sapiens) (UniProt P05177). As to the kind of experiment: p450-cyp1a2 (AID 410; calls by dose curve; note: potency is the fitted concentration of half-maximal effect;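 for activity change, negative = inhibition: -100% = full effect of reference inhibitor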). The conditions noted are these: recombinant CYP1A2, luciferin-ME demethylation, luminescence; series mostly up to 11.4 µM. In short, it runs like this: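 Luminescent readout of luciferin formed from Luciferin-ME by human CYP1A2; data normalized against complete inhibition by 57 uM furafylline. Enzyme 20nM, substrate 100uM at Km, 100mM KPO4 buffer, 60 min reaction at room temperature.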

Assay [4] is described as follows: NFAT Signaling Pathway (AID 444).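 Note: carbachol stimulus at about its EC50 of 1 µM final; % is set by controls: 0 for no effect and ±100 for the full control effect.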 Particulars: Jurkat NFAT-bla M1, carbachol, beta-lactamase ratio, 5 h; at 7.69 µM (top of the series) unless noted. In short, it runs like this: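 Jurkat cells with NFAT-driven β-lactamase reporter and co-expressed M1 receptor, stimulated with carbachol (final 1 uM, ~EC50), compound titration, 5 h at 37 °C. CCF4 loaded 1 h at RT; 460/530 nm ratio gave %activity and AC50.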

Assay [5] in a line: Stat Signaling Pathway (AID 446).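 Note: ME-180 cervical cancer cells given 40 pM IL-6 alongside compound; SIE-controlled beta-lactamase reporter measured as 460/530 nm FRET emission ratio; % is set by controls: 0 for no effect and ±100 for the full control effect.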 The conditions noted are these: ME-180 SIE beta-lactamase reporter, IL-6 stimulated, 5 h; at 7.69 µM (top of the series) unless noted. In short, it runs like this: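 ME-180 SIE-bla cells; overnight plating; cpd + IL-6 40 pM, 5 h, 37 C; LiveBLAzer 2.5 h RT; 460/530 nm emission ratio. Normalized to 300 pM IL-6 and 125 nM JAK inhibitor controls.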

The target in assay [6] is Glucocorticoid receptor (Homo sapiens) (UniProt P04150). Nature of the assay: GR-GFP Redistribution (AID 450;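 active = compounds whose dose series gives a full or clear partial fitted curve of increased nuclear translocation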; note: potency is the fitted concentration of half-maximal effect). The conditions noted are these: U2OS GR-GFP nuclear translocation, laser cytometry, 2 h.
The target is the same in assay [7]. As to the kind of experiment: GR-EFC Redistribution (AID 451; calls by dose curve; note: potency is the fitted concentration of half-maximal effect). The conditions noted are these: CHO-K1 GR-EFC translocation, beta-gal luminescence, 2 h. Put shortly: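 CHO-K1 cells expressing nuclear EA and GR-ED fragments of b-gal; compounds titrated up to 46 uM final, 2 h at 37 C. GR nuclear translocation read as complemented b-gal luminescence after 1 h RT detection.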

Assay [8] addresses Mitogen-activated protein kinase 10 (Mus musculus) (UniProt Q61831). Nature of the assay: JNK3 AlphaScreen Assay (AID 530).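 Note: kinase came from lysate of stimulated human HepG2 cells; signal reports phosphorylation of biotinylated GST-cJun 1-79 at Ser73 with 10 µM ATP; % is set by controls: 0 for no effect and ±100 for the full control effect.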 Particulars: JNK3 lysate, c-Jun phosphorylation; series mostly up to 11.4 µM. Put shortly:
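Pre-activated (IL-1β/TNFα) JNK3 in HepG2 lysates phosphorylates biotin-GST-cJun(1-79), 10 uM ATP; anti-phospho-cJun(Ser73) AlphaScreen read at room temperature, pH 7.6 Tris buffer. Compounds pre-incubated 15 min as titrations.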
For orientation: Bead proximity is the source of the signal in Alpha formats.

Assay [9] addresses 3',5'-cyclic-AMP phosphodiesterase 4B (Homo sapiens) (UniProt Q07343). As to the kind of experiment: qHTS Assay for Inhibitors of PDE-IV (AID 607; active = well fitted activation curve with a large enough effect in the main read-out, with a control signal flat, not every such curve was filed as active; note: % of control where 0% means no effect). Particulars: HEK293 ACTOne CNG channel cells, membrane potential fluorescence; series mostly up to 22.9 µM. Put shortly: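 ACTOne HEK293 cells carry a modified cAMP-gated CNG channel and express endogenous PDE4; plated 1000 cells/well, compounds up to 22.9 uM final. Membrane-potential dye fluorescence (ex 535/em 590) was read; parental cells received 10 uM forskolin + 100 uM RO 20-1724.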
On the technique in general: In qHTS, concentration-response curves come from the screen itself.

Assay [10] concerns the target Cytochrome P450 3A4 (Homo sapiens) (UniProt P08684). As to the kind of experiment: qHTS Assay for Activators of Cytochrome P450 3A4 (AID 885; active = well fitted activation curve with a large enough effect; note: nearly all actives have a fitted effect of over 65% in size). Particulars: recombinant CYP3A4, Luciferin-PPXE luminescence, 60 min; series mostly up to 11.4 µM. Put shortly: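 20nM CYP3A4 + 25uM Luciferin-PPXE (=KM), 200mM KPO4; cpd 10 min RT; NADPH regen, 60 min RT; stop w/ detection buffer, 20 min; luminescence. Normalized to 57 uM ketoconazole.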

Cytochrome P450 3A4 (Homo sapiens), sequence (P08684 whole entry, looked up): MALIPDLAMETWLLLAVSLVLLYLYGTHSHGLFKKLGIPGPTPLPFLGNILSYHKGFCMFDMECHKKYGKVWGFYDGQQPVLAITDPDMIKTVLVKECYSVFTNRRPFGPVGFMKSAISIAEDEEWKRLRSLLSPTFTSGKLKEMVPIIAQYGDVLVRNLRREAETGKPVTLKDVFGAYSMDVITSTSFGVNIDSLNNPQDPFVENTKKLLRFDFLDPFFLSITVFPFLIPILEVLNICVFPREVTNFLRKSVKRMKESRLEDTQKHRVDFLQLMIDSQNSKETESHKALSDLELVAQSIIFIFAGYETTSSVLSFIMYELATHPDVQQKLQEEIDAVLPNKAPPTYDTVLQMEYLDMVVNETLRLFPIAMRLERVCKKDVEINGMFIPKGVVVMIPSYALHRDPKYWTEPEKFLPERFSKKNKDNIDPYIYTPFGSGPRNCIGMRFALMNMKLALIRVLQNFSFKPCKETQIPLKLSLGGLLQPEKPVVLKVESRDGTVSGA
Lysosomal acid glucosylceramidase (Homo sapiens), sequence (P04062 whole entry, looked up): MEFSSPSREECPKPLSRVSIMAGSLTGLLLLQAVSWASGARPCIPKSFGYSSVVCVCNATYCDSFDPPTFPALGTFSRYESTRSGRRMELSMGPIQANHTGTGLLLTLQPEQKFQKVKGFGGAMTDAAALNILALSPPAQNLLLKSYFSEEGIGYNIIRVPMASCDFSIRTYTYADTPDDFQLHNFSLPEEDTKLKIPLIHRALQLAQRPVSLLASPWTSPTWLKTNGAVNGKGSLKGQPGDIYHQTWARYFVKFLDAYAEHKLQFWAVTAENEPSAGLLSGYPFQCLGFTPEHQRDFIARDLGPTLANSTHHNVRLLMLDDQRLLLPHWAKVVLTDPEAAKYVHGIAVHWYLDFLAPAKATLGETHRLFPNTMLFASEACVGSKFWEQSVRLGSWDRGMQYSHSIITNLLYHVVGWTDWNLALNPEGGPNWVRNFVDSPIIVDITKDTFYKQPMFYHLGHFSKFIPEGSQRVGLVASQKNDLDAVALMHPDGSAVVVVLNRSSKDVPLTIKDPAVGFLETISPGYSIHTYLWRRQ
3',5'-cyclic-AMP phosphodiesterase 4B (Homo sapiens), sequence (Q07343 whole entry, looked up): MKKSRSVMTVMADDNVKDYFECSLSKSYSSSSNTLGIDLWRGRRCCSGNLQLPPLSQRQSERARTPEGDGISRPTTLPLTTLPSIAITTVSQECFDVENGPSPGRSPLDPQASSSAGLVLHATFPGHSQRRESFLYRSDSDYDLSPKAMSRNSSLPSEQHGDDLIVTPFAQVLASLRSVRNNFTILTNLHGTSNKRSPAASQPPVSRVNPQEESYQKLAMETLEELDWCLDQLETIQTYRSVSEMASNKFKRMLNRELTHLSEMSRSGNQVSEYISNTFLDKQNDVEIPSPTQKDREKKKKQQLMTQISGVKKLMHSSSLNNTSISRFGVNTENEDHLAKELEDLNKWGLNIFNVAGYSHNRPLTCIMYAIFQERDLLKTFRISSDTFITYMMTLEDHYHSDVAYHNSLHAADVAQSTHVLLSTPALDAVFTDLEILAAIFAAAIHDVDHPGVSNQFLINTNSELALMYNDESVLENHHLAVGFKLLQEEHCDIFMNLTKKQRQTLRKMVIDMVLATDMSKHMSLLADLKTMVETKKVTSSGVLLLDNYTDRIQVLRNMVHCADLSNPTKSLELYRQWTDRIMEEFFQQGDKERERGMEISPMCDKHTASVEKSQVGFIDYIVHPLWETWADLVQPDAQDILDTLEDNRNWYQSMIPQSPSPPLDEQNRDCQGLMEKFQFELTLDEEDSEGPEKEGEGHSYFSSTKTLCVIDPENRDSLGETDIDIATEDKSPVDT
Cytochrome P450 1A2 (Homo sapiens), sequence (P05177 whole entry, looked up): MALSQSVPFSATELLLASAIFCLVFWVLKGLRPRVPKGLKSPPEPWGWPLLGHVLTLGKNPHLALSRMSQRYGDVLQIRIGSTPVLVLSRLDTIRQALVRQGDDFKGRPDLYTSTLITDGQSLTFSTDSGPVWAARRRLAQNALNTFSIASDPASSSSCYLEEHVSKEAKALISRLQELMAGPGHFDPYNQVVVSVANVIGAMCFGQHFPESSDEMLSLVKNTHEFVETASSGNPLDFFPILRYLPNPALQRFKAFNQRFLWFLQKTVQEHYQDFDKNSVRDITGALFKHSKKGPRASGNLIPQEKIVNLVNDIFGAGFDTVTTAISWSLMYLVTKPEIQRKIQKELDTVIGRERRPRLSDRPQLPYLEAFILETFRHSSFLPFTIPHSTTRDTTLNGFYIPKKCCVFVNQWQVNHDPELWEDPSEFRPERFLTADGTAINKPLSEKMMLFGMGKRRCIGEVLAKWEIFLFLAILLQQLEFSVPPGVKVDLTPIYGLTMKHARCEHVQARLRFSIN
Glucocorticoid receptor (Homo sapiens), sequence (P04150 whole entry, looked up, the tested form may be a part): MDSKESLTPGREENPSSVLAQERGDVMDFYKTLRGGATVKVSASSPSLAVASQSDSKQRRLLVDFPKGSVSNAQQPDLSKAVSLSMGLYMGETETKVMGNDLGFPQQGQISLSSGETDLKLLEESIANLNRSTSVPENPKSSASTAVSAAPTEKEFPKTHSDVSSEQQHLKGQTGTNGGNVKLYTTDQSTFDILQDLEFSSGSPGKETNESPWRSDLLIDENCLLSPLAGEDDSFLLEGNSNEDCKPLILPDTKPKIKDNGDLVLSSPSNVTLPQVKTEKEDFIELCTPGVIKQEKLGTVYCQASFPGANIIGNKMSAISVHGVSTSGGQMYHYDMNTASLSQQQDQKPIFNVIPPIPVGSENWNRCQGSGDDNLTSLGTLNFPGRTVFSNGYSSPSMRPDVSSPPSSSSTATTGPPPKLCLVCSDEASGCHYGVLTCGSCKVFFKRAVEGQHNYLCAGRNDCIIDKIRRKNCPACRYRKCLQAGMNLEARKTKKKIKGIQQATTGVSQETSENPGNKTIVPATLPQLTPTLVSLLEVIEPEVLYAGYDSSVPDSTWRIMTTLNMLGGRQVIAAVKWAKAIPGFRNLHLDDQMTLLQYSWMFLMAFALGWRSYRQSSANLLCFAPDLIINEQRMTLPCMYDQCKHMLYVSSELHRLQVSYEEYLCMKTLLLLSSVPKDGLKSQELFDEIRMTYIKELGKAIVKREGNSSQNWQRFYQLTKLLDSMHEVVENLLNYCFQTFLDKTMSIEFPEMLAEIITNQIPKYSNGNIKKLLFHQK

For `Nc1cccc(OCc2nc(N)nc(N)c2-c2ccc(Cl)cc2)c1`, the Potency is above 11.4 µM in assay [1], 0.158 µM (active) in assay [3], above 46 µM in assay [6] and above 9.22 µM in assay [7]. Moreover, the activity change, negative = inhibition in [2] is 6.37%; in assay [4] it was -4.61%. Further, the activity, negative = inhibition in assay [5] is 6.21%. For the same compound, the Potency entry in assay [8], in assay [9] and in assay [10] was “inactive” throughout.

For `Nc1ccc(S(=O)(=O)c2ccc(NC(=O)c3cccnc3)cc2)cc1`, the Potency in assay [1] is above 11.4 µM; in [6], above 46 µM; in assay [7], above 9.22 µM. For the same compound, the activity change, negative = inhibition is -0.755% in [2], -21.1% [at 2.29 µM] in assay [3] and 12.7% in [4]. Moreover, the activity, negative = inhibition in assay [5] is 8.7%. Further, the Potency entry in assay [8], in [9] and in assay [10] was “inactive” each time.

For `O=C(NNS(=O)(=O)c1ccccc1)c1cccnc1`, the Potency in [1] is above 11.4 µM; in [6] it was above 46 µM; in assay [7], above 9.22 µM. In addition, the activity change, negative = inhibition in assay [2] is 16.3%; in assay [3], 2.2% [at 2.29 µM]; in assay [4] it was 7.27%. Also, the activity, negative = inhibition in [5] is 2.24%. The Potency entry in assay [8], in [9] and in [10] was “inactive” throughout.

As for `Cc1ccc(-c2nnc(-c3ccc4ccccc4c3)o2)cc1`, the Potency in assay [1] is above 11.4 µM; in assay [3], 0.631 µM (active); in [6], above 46 µM; in assay [7], above 9.22 µM. The activity change, negative = inhibition in assay [2] is 13.5%; in [4] it was -21%. In addition, in assay [5], the activity, negative = inhibition was 14.3%. Moreover, the Potency entry in assay [8], in [9] and in [10] was “inactive” each time.

For `c1cc(CNCCN2CCNCC2)ccn1`, the Potency in [1] was above 11.4 µM; in assay [6], above 46 µM; in assay [7], above 9.22 µM. The figures for the activity change, negative = inhibition in [2] and in [4] were -6.63% and 3.58%, respectively. Besides, the Potency entry in assay [3], in [8], in [9] and in [10] was “inactive” each time. Moreover, in assay [5], the activity, negative = inhibition was -1.72%.

On to `N/N=C1/c2ccccc2N[C@H]1OC(=O)Nc1cccc(Cl)c1`, for which the Potency in [1] was above 11.4 µM; in [3], 0.794 µM (active); in assay [6], above 46 µM; in [7] it was above 9.22 µM. For the same compound, the activity change, negative = inhibition in assay [2] is -17.3%; in assay [4], -19.2%. Besides, the activity, negative = inhibition in [5] is -0.394%. Besides, the Potency result in [8], in assay [9] and in [10] was “inactive” in each case.

Turning to `COc1ncc2nc(-c3cc(F)cc(F)c3)c(=O)n(C[C@H]3CCCO3)c2n1`, the Potency was above 11.4 µM in [1], 3.16 µM (active) in [3], above 9.22 µM in [6] and above 46 µM in [7]. The activity change, negative = inhibition is -0.553% in [2] and -10.9% in assay [4]. In assay [5], the activity, negative = inhibition was -4.03%. Further, the Potency entry in assay [8], in [9] and in [10] was “inactive” each time.

Consider `CC(C)(C)CC(C)(C)c1ccc(O)c(C[N+](C)(C)[O-])c1`, for which the Potency was above 11.4 µM in [1], above 46 µM in assay [6] and above 9.22 µM in assay [7]. Besides, the activity change, negative = inhibition is 0.484% in assay [2], -17.9% [at 2.29 µM] in [3] and 17.3% in assay [4]. In addition, in assay [5], the activity, negative = inhibition was 0.425%. Also, the Potency entry in assay [8], in assay [9] and in assay [10] was “inactive” each time.

Regarding `CN(C)C[C@H]1CCC[C@@H](CN(C)C)C1=O`, the Potency is above 11.4 µM in assay [1], above 46 µM in [6] and above 9.22 µM in assay [7]. Moreover, the activity change, negative = inhibition was 5.24% in assay [2] and -4.78% in assay [4]. Further, the Potency entry in [3], in assay [8], in [9] and in assay [10] was “inactive” in each case. Besides, in assay [5], the activity, negative = inhibition was 3.25%.

As to `COCCn1c(=O)c(-c2cc(F)cc(F)c2)nc2cnc(OC)nc21`, the Potency is above 11.4 µM in assay [1], 3.98 µM (active) in assay [3], above 9.22 µM in [6] and above 46 µM in assay [7]. The results for the activity change, negative = inhibition in assay [2] and in assay [4] were -11.6% and -5.01%, respectively. Moreover, the activity, negative = inhibition in assay [5] was -2.4%. Also, the Potency result in assay [8], in assay [9] and in assay [10] was “inactive” in each case.

For `COc1ncc2nc(-c3ccc(Cl)cc3)c(=O)n(C[C@H]3CCCO3)c2n1`, the Potency was above 11.4 µM in assay [1], 0.501 µM (active) in [3], above 9.22 µM in assay [6] and above 46 µM in [7]. Besides, the activity change, negative = inhibition in assay [2] was -1.85%; in assay [4], -7.47%. Further, in [5], the activity, negative = inhibition was -9.41%. Moreover, the Potency entry in assay [8], in [9] and in assay [10] was “inactive” throughout.

For the compound `Nc1nc(Cc2ccccc2)nc(Cc2ccccc2)c1-c1ccccc1`, the Potency in assay [1] is above 11.4 µM; in [3], 1 µM (active); in assay [6], above 46 µM; in assay [7], above 9.22 µM. Further, the figures for the activity change, negative = inhibition in assay [2] and in assay [4] were -20.1% and 11.3%, respectively. The activity, negative = inhibition in assay [5] is -7.29%. Also, the Potency entry in assay [8], in assay [9] and in [10] was “inactive” each time.

`O=C(O)CCc1nc(-c2ccccc2-n2cccc2)no1`: the Potency in assay [1] is above 11.4 µM; in assay [6], above 46 µM; in assay [7], above 9.22 µM. The results for the activity change, negative = inhibition in assay [2], in assay [3] and in [4] were -5.29%, -17.3% [at 2.29 µM] and 8.59%, respectively. In addition, the activity, negative = inhibition in assay [5] was -0.807%. Further, the Potency result in [8], in assay [9] and in [10] was “inactive” throughout.

With `O=C(CSc1nc2ccccc2c2ccccc12)c1ccccc1`, the Potency is above 11.4 µM in assay [1], 0.251 µM (active) in [3], above 46 µM in assay [6] and above 9.22 µM in [7]. The activity change, negative = inhibition is -2.08% in assay [2] and 10.2% in assay [4]. Further, the activity, negative = inhibition in assay [5] is -4.01%. Also, the Potency result in assay [8], in [9] and in assay [10] was “inactive” throughout.

As to `O=C(CSc1nc2ccc([N+](=O)[O-])cc2s1)c1ccc2ccccc2c1`, the Potency in assay [1] is above 11.4 µM; in assay [3], 3.16 µM (active); in [6] it was above 46 µM; in assay [7], above 9.22 µM. The values for the activity change, negative = inhibition in assay [2] and in assay [4] were -4.94% and 9.35%, respectively. Also, the activity, negative = inhibition in assay [5] is 8.96%. Further, the Potency entry in assay [8], in assay [9] and in assay [10] was “inactive” in each case.
